# Assay results: PubChem BioAssay (NCATS)
# Results filed as inconclusive are left out. Entries that show only a call come without a potency. Activity calls are given as the source filed them. Calls come from the whole dose curve; as a rule, active = well fitted cell-killing curve with a large enough effect; inconclusive = small, poorly fitted or top-dose-only effect; inactive = flat fitted curve, though single readings scatter.
# Assay: MultiTox-Fluor Cytotoxicity Assay - LYMP1-001 - Live Cells (AID 947)
# Conditions: LYMP1-001 lymphoblastoid cells, live-cell protease fluorescence viability; series mostly up to 92.2 µM
# Text: NIH Chemical Genomics Center [NCGC]
# NIH Molecular Libraries Screening Centers Network [MLSCN]
# National Institutes of Environmental Health Sciences [NIEHS]
# National Toxicology Program [NTP]
# We have developed a 1536-well cell-based assay for quantitative high throughput screening (qHTS) against a number of cell lines to determine in vitro cytotoxicity of small molecules. This particular assay uses a human lymphoblastoid cell line (LYMP1-001) purchased from Coriell Institute.
# NCGC Assay Protocol Summary:
# The MultiTox-Fluor Cytotoxicity Assay (Promega) is a homogeneous method to simultaneously measure the relative number of live and dead cells in culture by detecting changes in cell membrane integrity. There are two fluorogenic peptide substrates in the assay reagent. Viable cells are determined when the cell-permeant substrate (GF-AFC) enters the cell and is cleaved by protease from live cells resulting in liberated fluorophore. This live-cell protease activity restricted to viable cells is proportional to cell number. The dead cells are determined by using fluorogenic cell-impermeant peptide substrate (bis-AAF-R110) which cleaved by dead cell proteases leaking from damaged cell membrane.
# Using the MultiTox-Fluor Cytotoxicity Assay, the relative number of live cells was measured in the lymphoblastoid cell line with complete culture medium following compound treatment for 16 hours. The assay was performed in opaque black Kalypsys 1536-well plates. In the screen, tetraoctylammonium bromide was used as positive control. Library compounds were measured for their ability to cause acute toxicity in the cell line, as reflected by a decrease in live cell protease activity, in a concentration-dependent manner. […] AC50 values were determined from concentration-response data modeled with the standard Hill equation.
# qHTS protocol for MultiTox-Fluor Cytotoxicity assay
# [Step] [Parameter] [Value] [Description]
# 1. Reagent; 5 uL; 2500 lymphoblastoid cells/well
# 2. Time; 5 hr; 37 C incubation
# 4. Controls; 23 nL; Tetraoctylammonium bromide 6.4pM to 92 uM
# 5. Time; 16 hr; 37 C incubation
# 6. Reagent; 5 uL; MuliTox-Fluor Assay reagent
# 7. Time; 60 min; Room Temperature
# 8. Detection; live-cell fluorescence (Ex/Em=405/510); EnVision plate reader
# Keywords: cell viability, cytotoxicity, lymphoblastoid cell line, fluorescence, NTPHTS, NTPHTS_NCGC, NIEHS, EPA, DSSTox, MLSMR, MLSCN, NIH Roadmap, qHTS, NCGC
# Potency is the fitted concentration of half-maximal effect.
row,SMILES,Potency
1,COC1=CC(=O)O[C@@H](/C=C/c2ccc3c(c2)OCO3)C1,inactive
2,O=C(O)COc1ccc(Cl)cc1Cl,inactive
3,NC(=S)Nc1ccccc1,inactive
4,Cc1ccccc1N,inactive
5,CCCCOC(=O)c1ccccc1C(=O)OCCCC,inactive
6,COP(=S)(OC)Oc1ccc([N+](=O)[O-])cc1,inactive
7,CCOP(=S)(OCC)SCSC(C)(C)C,inactive
8,O=[N+]([O-])c1cccc2ccccc12,inactive
9,Cc1cccc([N+](=O)[O-])c1,inactive
10,C=C(C)C#N,inactive
11,c1ccc2c(c1)CCCC2,inactive
12,C/C=C/c1ccc2c(c1)OCO2,inactive
13,CNC(=O)O/N=C/C(C)(C)SC,inactive
14,CCC[CH2][Sn]([Cl])([Cl])[Cl],inactive
15,c1nc[nH]n1,inactive
16,C=CC(N)=O,inactive
17,COC1=CC(=O)OC(CCc2ccccc2)C1 (stereo not given),inactive
18,CC(C)(C)OOC(C)(C)C,inactive
19,COc1ccc(N)cc1,inactive
20,CCCCCCCC(=O)Cl,inactive

row,SMILES,Potency
1,CCOP(=S)(OCC)Oc1ccc([N+](=O)[O-])cc1,inactive
2,C=C(Cl)Cl,inactive
3,C=CCc1ccc2c(c1)OCO2,inactive
4,CC(Cl)Cl,inactive
5,CN=C=S,inactive
6,OCC1CO1 (stereo not given),inactive
7,CCNc1nc(Cl)nc(NC(C)C)n1,inactive
8,C=CC(C)=O,inactive
9,O=C1C(Cl)=C(Cl)C(=O)C(Cl)=C1Cl,39.8 µM (active)
10,Cc1ccc(O)c(C)c1,inactive
11,ClC(Cl)=C(Cl)C(Cl)=C(Cl)Cl,inactive
12,Nc1ccc(Br)cc1,inactive
13,C[C@]12CC[C@H]3[C@@H](CCC4=CC(=O)CC[C@@]43C)[C@@H]1CC[C@@H]2O,inactive
14,CCSC(=O)Cl,inactive
15,O=NN(c1ccccc1)c1ccccc1,inactive
16,Cc1ccc([N+](=O)[O-])cc1C,inactive
17,C[N+](C)(C)Cc1ccccc1,inactive
18,c1ccc(OP(Oc2ccccc2)Oc2ccccc2)cc1,inactive
19,Clc1cccc(C(Cl)(Cl)Cl)n1,inactive
20,CCc1cccc(CC)c1N(COC)C(=O)CCl,inactive
